The values that follow come from PubChem BioAssay (EPA / NIEHS).

A short description of assay [1]: ATG_M_61_CIS: Attagene CIS-FACTORIAL HepG2 Assay for M61 Transcription Factor (Internal Marker) (AID 2282937). The note with it: HepG2 Attagene CIS-FACTORIAL M61 internal marker reporter; actives raise or lower the signal. The method in brief:
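Background-control endpoint: HepG2 cells with cis-regulated reporter constructs, 24 h exposure, reporter mRNA detected via fluorescent primer extension and capillary electrophoresis; values from bidirectional fitting with DMSO baseline.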

Assay [2] is described as follows: ATG_EGR_CIS: Attagene CIS-FACTORIAL HepG2 Assay for human Early Growth Response 1 (EGR1) (AID 2282938). To be noted: HepG2 Attagene CIS-FACTORIAL EGR reporter mRNA; actives raise or lower the signal. The method in brief: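 Endpoint derived by bidirectional fitting versus DMSO vehicle. Method: cis-promoter reporter units transfected into HepG2, 24 h dosing, RNA isolation, RT-PCR with 6-FAM primer extension and HpaI digestion, then capillary electrophoresis fluorescence detection.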

Assay [3] in a line: ATG_M_19_CIS: Attagene CIS-FACTORIAL HepG2 Assay for M19 Transcription Factor (Internal Marker) (AID 2282939). The note with it: HepG2 Attagene CIS-FACTORIAL M19 internal marker reporter; actives raise or lower the signal. The method in brief: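 Chemical-treated HepG2 (24 h) with MRTU constructs; reporter transcripts detected by fluorescent RT-PCR fragment analysis on capillary electrophoresis. Internal background marker, DMSO as baseline.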

Assay [4] in a line: ATG_ERE_CIS: Attagene CIS-FACTORIAL HepG2 Assay for Estrogen Response Element (ERE) (AID 2282940). The note with it: HepG2 ERE cis-reporter, Attagene RNA transcript; actives raise or lower the signal. The method in brief:
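Human liver cells (HepG2) bearing transiently transfected, promoter-regulated reporter units were exposed 24 h. Reporter mRNA induction was detected by capillary electrophoresis of labelled RT-PCR products and fitted bidirectionally to DMSO.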

Assay [5] in a line: ATG_Ets_CIS: Attagene CIS-FACTORIAL HepG2 Assay for human Erythroblast Transformation Specific (ETS) (AID 2282941). To be noted: HepG2 ETS cis-reporter transcription, actives raise or lower the signal. The method in brief: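 RT-PCR/capillary electrophoresis fluorescence read-out of reporter mRNA; HepG2 transient multi-reporter transfection; 24 h compound exposure; gain or loss of signal fitted bidirectionally relative to DMSO.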

In assay [6] the target is Hepatocyte nuclear factor 3-beta (Homo sapiens) (UniProt Q9Y261). Briefly: ATG_FoxA2_CIS: Attagene CIS-FACTORIAL HepG2 Assay for human Forkhead box A2 (FOXA2) (AID 2282942). The note with it: HepG2 cis-reporter transcription factor activity, 24 h; actives raise or lower the signal. The method in brief:
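Measured: reporter mRNA induction or loss in HepG2 transiently carrying multiple cis-regulated reporter units, 24 h after dosing. Quantified by RT-PCR plus capillary electrophoresis, normalised to DMSO.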

The nature of assay [7]: ATG_FoxO_CIS: Attagene CIS-FACTORIAL HepG2 Assay for human Forkhead box O (FoxO) (AID 2282943). The note with it: HepG2 Attagene cis-reporter, FoxO element, mRNA; actives raise or lower the signal. The method in brief:
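HepG2 cells transiently transfected with cis-element-driven reporter units report endogenous FoxO activity. After 24 h chemical exposure, reporter mRNA quantified by RT-PCR, fluorescent labeling, HpaI digestion and capillary electrophoresis; bidirectional fit versus DMSO.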

Assay [8] in a line: ATG_GATA_CIS: Attagene CIS-FACTORIAL HepG2 Assay for human GATA Binding Protein (AID 2282944). To be noted: HepG2 GATA cis-element reporter, Attagene multiplex mRNA; actives raise or lower the signal. The method in brief: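 Transfected cis-reporter HepG2 cells were treated with chemicals for 24 hours. Total RNA was then converted to cDNA, amplified with reporter-specific primers and analysed by fluorescent capillary electrophoresis, using DMSO-treated wells as baseline.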

Assay [9] is described as follows: ATG_GLI_CIS: Attagene CIS-FACTORIAL HepG2 Assay for human Zinc Finger Protein GLI1 (AID 2282945). To be noted: HepG2, Attagene cis-factorial reporter mRNA, GLI element; actives raise or lower the signal. The method in brief:
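Transiently transfected HepG2 cells report endogenous transcription factor activity via cis-element-driven reporter units. After 24 h compound exposure, reporter mRNA was measured by RT-PCR with capillary electrophoresis; bidirectional fitting against DMSO baseline.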

The target in assay [10] is Bile acid receptor (Homo sapiens) (UniProt Q96RI1). The assay is described as follows: ATG_IR1_CIS: Attagene CIS-FACTORIAL HepG2 Assay for human Nuclear Receptor Subfamily 1 Group H Member 4 (NR1H4), IR1 submotif (AID 2282946). To be noted: IR1 reporter transcription, actives raise or lower the signal. The method in brief:
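Fluorescence of capillary-separated, HpaI-digested RT-PCR reporter products gave IR1-element mRNA induction in HepG2 cells 24 h after dosing. Endogenous transcription factors drove the cis-regulated reporters; activity was fitted bidirectionally against DMSO.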

Assay [11] can be described thus: ATG_GRE_CIS: Attagene CIS-FACTORIAL HepG2 Assay for human Glucocorticoid Response Elements (GRE) (AID 2282947). The note with it: HepG2 GRE cis-reporter, Attagene multiplex mRNA; actives raise or lower the signal. The method in brief:
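Fluorescence intensity of reporter-specific cDNA fragments, separated by capillary electrophoresis, provides the signal. Constructs carry cis-regulating promoters in transiently transfected HepG2 liver cells; 24 h incubation; fitting is bidirectional against DMSO.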

Assay [12] is described as follows: ATG_ISRE_CIS: Attagene CIS-FACTORIAL HepG2 Assay for human Interferon Regulatory Factor 1 (IRF1) binding to an Interferon-Stimulated Response Element (ISRE) (AID 2282948). The note with it: HepG2 ISRE cis-reporter (Attagene), mRNA transcription readout; actives raise or lower the signal. The method in brief: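 Read-out: fluorescent RT-PCR products resolved by capillary electrophoresis, reporting endogenous transcription factor activity via ISRE-driven reporter mRNA in transfected HepG2 cells dosed for 24 h; gain or loss fitted relative to DMSO.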

Assay [13] is described as follows: ATG_M_32_CIS: Attagene CIS-FACTORIAL HepG2 Assay for M32 Transcription Factor (Internal Marker) (AID 2282949).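 Also: background control marker of the multiplexed CIS panel rather than a real target.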 To be noted: HepG2 Attagene cis-factorial M32 reporter, mRNA; actives raise or lower the signal. The method in brief: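 HepG2 transfectants (cis-regulated reporter transcription units) dosed 24 h. Reporter mRNA by RT-PCR plus CE, analysed as gain or loss relative to DMSO.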

Assay [14] is described as follows: ATG_M_06_CIS: Attagene CIS-FACTORIAL HepG2 Assay for M06 Transcription Factor (Internal Marker) (AID 2282950). The note with it: HepG2 Attagene CIS-FACTORIAL M06 internal marker reporter; actives raise or lower the signal. The method in brief:
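Cells (HepG2, transiently carrying cis-driven reporter units) receive chemical for 24 h before RNA isolation. Reporter cDNA is PCR-amplified, FAM-labelled by primer extension, HpaI-digested and sized on a capillary analyser.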

The target of assay [15] is Hypoxia-inducible factor 1-alpha (Homo sapiens) (UniProt Q16665). The assay is described as follows: ATG_HIF1a_CIS: Attagene CIS-FACTORIAL HepG2 Assay for human Hypoxia Inducible Factor 1 (HIF1A) (AID 2282951). To be noted: HepG2 Attagene cis-factorial HIF1a reporter transcription; actives raise or lower the signal. The method in brief: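 Dosed 24 h, transfected HepG2 cells yielded total RNA whose reporter transcripts were RT-PCR-amplified and sized by capillary electrophoresis using fluorescent labelling; DMSO defined baseline, with gain and loss of signal both fitted.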

Assay [16] deals with Hepatocyte nuclear factor 6 (Homo sapiens) (UniProt Q9UBC0). Briefly: ATG_HNF6_CIS: Attagene CIS-FACTORIAL HepG2 Assay for human Hepatocyte Nuclear Factor 6 (HNF6) (AID 2282952). The note with it: HepG2 Attagene cis-factorial HNF6 reporter transcription; actives raise or lower the signal. The method in brief:
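Twenty-four-hour chemical treatment of reporter-transfected HepG2 cells precedes RNA isolation, DNase-treated reverse transcription and PCR of reporter sequences. Labelled fragments are sized by capillary electrophoresis and fitted bidirectionally versus DMSO.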

Assay [17] has as its target Heat shock factor protein 1 (Homo sapiens) (UniProt Q00613). Briefly: ATG_HSE_CIS: Attagene CIS-FACTORIAL HepG2 Assay for human Heat Shock Transcription Factor 1 (HSE) (AID 2282953). To be noted: HepG2 HSE cis-reporter, Attagene RNA transcription; actives raise or lower the signal. The method in brief: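 Liver-derived HepG2 cells carry transiently introduced multiple reporter units governed by cis promoters. Reporter RNA measured 24 h post-dose through reverse transcription, PCR amplification, fluorescent labelling and capillary electrophoresis, normalised to DMSO.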

Assay [18] is described as follows: ATG_MRE_CIS: Attagene CIS-FACTORIAL HepG2 Assay for human Metal Responsive Element (MRE) (AID 2282954). The note with it: HepG2 MRE cis-reporter transcription, Attagene multiplex; actives raise or lower the signal. The method in brief:
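Measured here is mRNA induction from an MRE cis-element reporter in HepG2 after 24 h, quantified by fluorescence of labelled RT-PCR products on capillary electrophoresis; gain- and loss-of-signal fits use DMSO as baseline.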

A short description of assay [19]: ATG_PBREM_CIS: Attagene CIS-FACTORIAL HepG2 Assay for human Phenobarbital-responsive Enhancer Module (PBREM) (AID 2282955). The note with it: HepG2 PBREM cis-reporter, Attagene multiplexed transcription; actives raise or lower the signal. The method in brief: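 Transfected liver-derived HepG2 cells exposed 24 h; PBREM reporter transcript quantified via RT-PCR and capillary electrophoresis, with activity in either direction referenced to DMSO.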

The structures appear in SMILES notation. Some compounds were tested as several samples or in several runs, with calls that do not always agree. The source made the active and inactive calls. The calls were made as follows: active = hit-call score of the fitted dose curve at least 0.9, where 1 is the maximum; inactive = score below 0.9.

Sequence of Hepatocyte nuclear factor 3-beta (Homo sapiens) (Q9Y261 whole entry, looked up): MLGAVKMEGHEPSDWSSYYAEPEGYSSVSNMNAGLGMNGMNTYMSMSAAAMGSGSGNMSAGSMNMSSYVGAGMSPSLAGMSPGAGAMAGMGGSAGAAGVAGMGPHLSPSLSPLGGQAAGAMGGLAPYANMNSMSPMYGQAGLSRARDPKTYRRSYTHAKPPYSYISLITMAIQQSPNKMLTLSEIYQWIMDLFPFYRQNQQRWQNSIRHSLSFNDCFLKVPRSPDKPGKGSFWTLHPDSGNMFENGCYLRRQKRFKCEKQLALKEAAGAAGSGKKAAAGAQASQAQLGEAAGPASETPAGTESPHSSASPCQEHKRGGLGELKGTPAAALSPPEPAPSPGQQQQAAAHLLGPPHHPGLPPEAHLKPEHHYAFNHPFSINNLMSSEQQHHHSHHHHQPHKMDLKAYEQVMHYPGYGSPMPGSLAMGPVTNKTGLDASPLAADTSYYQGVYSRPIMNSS
Sequence of Heat shock factor protein 1 (Homo sapiens) (Q00613 whole entry, looked up): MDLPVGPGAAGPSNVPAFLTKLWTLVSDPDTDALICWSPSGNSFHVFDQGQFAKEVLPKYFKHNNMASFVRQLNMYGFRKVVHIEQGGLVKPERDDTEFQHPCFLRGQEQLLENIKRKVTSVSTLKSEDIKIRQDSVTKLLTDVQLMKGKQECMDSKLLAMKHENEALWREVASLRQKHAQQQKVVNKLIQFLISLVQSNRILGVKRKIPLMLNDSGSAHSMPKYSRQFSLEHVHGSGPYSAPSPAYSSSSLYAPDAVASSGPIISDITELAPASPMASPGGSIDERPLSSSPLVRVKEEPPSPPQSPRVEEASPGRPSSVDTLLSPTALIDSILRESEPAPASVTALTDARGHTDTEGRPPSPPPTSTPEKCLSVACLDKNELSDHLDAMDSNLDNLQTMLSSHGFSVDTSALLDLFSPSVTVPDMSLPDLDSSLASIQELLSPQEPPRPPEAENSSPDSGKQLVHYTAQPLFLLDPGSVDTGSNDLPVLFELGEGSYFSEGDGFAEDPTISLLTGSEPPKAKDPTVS
Sequence of Hypoxia-inducible factor 1-alpha (Homo sapiens) (Q16665 whole entry, looked up): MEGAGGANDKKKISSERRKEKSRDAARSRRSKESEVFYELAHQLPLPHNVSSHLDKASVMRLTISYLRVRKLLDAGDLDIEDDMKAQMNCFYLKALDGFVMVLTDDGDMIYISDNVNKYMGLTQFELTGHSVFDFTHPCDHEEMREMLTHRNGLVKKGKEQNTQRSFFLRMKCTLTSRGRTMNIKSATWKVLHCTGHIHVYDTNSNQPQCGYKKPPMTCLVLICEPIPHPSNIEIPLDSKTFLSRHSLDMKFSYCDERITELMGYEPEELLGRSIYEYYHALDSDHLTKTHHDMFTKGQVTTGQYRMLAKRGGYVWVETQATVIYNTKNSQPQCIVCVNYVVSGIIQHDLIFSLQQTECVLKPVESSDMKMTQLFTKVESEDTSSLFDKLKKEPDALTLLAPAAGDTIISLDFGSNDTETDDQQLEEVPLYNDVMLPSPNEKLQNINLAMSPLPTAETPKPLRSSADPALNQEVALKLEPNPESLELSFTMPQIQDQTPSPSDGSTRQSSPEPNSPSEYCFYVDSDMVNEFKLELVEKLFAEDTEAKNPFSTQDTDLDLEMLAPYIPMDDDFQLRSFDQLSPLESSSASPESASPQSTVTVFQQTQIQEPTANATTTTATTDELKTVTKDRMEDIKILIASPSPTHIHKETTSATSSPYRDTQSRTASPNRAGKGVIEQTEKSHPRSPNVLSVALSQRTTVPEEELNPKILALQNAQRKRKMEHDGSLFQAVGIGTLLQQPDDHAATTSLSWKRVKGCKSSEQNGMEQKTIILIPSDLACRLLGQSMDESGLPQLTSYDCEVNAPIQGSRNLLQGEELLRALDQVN
Sequence of Hepatocyte nuclear factor 6 (Homo sapiens) (Q9UBC0 whole entry, looked up, the tested form may be a part): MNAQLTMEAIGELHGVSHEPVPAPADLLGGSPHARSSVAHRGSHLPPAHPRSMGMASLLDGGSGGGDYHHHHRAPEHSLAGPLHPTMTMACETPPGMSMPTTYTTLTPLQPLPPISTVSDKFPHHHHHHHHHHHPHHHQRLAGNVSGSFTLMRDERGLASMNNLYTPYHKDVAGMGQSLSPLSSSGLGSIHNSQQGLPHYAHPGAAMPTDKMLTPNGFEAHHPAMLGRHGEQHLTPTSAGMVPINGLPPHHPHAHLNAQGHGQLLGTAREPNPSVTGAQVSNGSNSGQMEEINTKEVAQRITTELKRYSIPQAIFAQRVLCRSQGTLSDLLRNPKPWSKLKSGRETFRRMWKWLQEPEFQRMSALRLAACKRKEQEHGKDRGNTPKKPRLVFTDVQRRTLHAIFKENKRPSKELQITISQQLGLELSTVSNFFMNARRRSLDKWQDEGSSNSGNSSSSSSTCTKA
Sequence of Bile acid receptor (Homo sapiens) (Q96RI1 whole entry, looked up): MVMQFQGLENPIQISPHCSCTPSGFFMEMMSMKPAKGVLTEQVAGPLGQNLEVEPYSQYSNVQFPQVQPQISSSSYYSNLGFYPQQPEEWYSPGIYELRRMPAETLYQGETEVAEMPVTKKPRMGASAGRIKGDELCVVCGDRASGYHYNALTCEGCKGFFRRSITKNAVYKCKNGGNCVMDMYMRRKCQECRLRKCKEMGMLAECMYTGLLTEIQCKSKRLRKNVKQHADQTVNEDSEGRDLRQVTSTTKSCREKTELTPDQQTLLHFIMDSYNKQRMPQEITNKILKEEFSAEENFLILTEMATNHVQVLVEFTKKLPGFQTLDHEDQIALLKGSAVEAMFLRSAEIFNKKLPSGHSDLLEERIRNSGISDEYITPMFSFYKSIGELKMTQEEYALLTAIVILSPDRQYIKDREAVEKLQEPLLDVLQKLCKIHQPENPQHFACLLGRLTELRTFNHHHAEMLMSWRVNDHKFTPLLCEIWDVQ

`Cc1cccc(C)c1N`: the result in [1], in assay [2], in [3], in assay [4], in [5] and in assay [6] was inactive. Further, the compound was classed as inactive in [7], in assay [8], in assay [9], in assay [10], in assay [11] and in assay [12]. Further, the outcome in assay [13], in assay [14], in assay [15], in [16], in assay [17] and in assay [18] was inactive.
Usually AC50 stands for the concentration giving half of the maximal activity seen. As to `CC(C)(O)C(=O)Nc1ccc([N+](=O)[O-])c(C(F)(F)F)c1`, the result in assay [1], in assay [2], in [3], in assay [4], in assay [5] and in [6] was inactive. The compound was called inactive in assay [7], in [8], in [9], in [12], in assay [13] and in assay [14]. For the same compound, the outcome in assay [15], in assay [16], in assay [17], in assay [18] and in assay [19] was inactive. In addition, the AC50 in assay [17] was 77 µM (active).
`O=S(=O)(O)C(F)(F)C(F)(F)C(F)(F)C(F)(F)F`: the compound was classed as inactive in [1], in assay [2], in assay [3], in [4], in assay [5] and in [6]. In addition, the compound was called inactive in assay [7], in assay [8], in assay [9], in [11], in assay [12] and in assay [13]. For the same compound, the call in assay [14], in assay [15], in assay [16], in assay [17], in assay [18] and in assay [19] was inactive.
As to `Clc1ccc(Cl)cc1`, the compound was called inactive in [1], in [2], in [3], in [4], in assay [5] and in assay [6]. The call in assay [7], in [8], in assay [9], in [11], in assay [12] and in assay [13] was inactive. The call in [14], in [15], in [16], in assay [17], in assay [18] and in assay [19] was inactive. Also, the half-maximal activity concentration (AC50) was 5.24 µM (active) in assay [15] and 179 µM (active) in assay [17].
`Clc1ccc(C(Cl)(Cl)Cl)cc1`: the compound was classed as inactive in [1], in assay [2], in [3], in [4], in assay [5] and in [6]. The result in assay [7], in [8], in assay [9], in assay [10], in assay [11] and in assay [12] was inactive. Besides, the compound was called inactive in [13], in [14], in assay [15], in assay [16], in assay [17] and in [18].
As for `CN(C)CCO`, the outcome in [1], in assay [2], in assay [3], in assay [4], in assay [5] and in assay [6] was inactive. The outcome in assay [7], in assay [8], in assay [9], in assay [11], in [12] and in assay [13] was inactive. Moreover, the result in [14], in assay [15], in assay [16], in assay [17], in [18] and in [19] was inactive.
